From PubChem BioAssay AID652095 (National Center for Advancing Translational Sciences (NCATS), 2013)
Calls of active or inactive are those of the source.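 Rule for the calls: active = glucocerebrosidase enzyme activity raised in patient cells of every tested mutation; inactive = no rise in glucocerebrosidase activity for any mutation.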

These compounds were tested against Lysosomal acid glucosylceramidase (Homo sapiens) (UniProt P04062) (assay: Extended Characterization of Activators of N370S glucocerebrosidase as a Potential Chaperone Treatment of Gaucher Disease: Quantification of GCase activity). Conditions: Gaucher patient macrophages, GCase 4MU fluorescence.
Excerpt: Glucocerebrosidase (GCase) catalyzes the hydrolysis of beta-glucocerebroside to glucose and ceramide in lysosomes. Mutations in the glucocerebrosidase gene result in Gaucher disease, an autosomal recessive lysosomal storage disorder. Many of the mutations encountered in patients with Gaucher disease are missense alterations that may cause misfolding, decreased stability and/or mistrafficking of this lysosomal protein. […] These inhibitors include iminosugar analogs and other inhibitors that were discovered as part of previous work. However, the enhancement of enzyme activity by the chaperone action of an enzyme inhibitor must be balanced against the direct inhibition of the enzyme. […] In this extended characterization of our probe, we have further characterized the activity of ML198 in patient-derived cellular models of Gaucher disease. In Gaucher-derived macrophages from 17 patients, with 4 separate mutation, we quantified GCase activity using a fluorescence read-out. NIH Chemical Genomics Center [NCGC] NIH Molecular Libraries Probe Production Centers Network [MLPCN] […]
Treated cells were cultured in black 96-well plates. After adding 100 µl assay buffer (200 mM sodium acetate (pH4), 5 mM 4MU-betaGlu and protease inhibitor cocktail (Sigma), cells were incubated for 1 hr at 37 degrees C. The reaction was halted using a stop solution (1 M NaOH and 1 M Glycine) and fluorescence measured.

Sequence of Lysosomal acid glucosylceramidase (Homo sapiens) (P04062 40-536 N409S): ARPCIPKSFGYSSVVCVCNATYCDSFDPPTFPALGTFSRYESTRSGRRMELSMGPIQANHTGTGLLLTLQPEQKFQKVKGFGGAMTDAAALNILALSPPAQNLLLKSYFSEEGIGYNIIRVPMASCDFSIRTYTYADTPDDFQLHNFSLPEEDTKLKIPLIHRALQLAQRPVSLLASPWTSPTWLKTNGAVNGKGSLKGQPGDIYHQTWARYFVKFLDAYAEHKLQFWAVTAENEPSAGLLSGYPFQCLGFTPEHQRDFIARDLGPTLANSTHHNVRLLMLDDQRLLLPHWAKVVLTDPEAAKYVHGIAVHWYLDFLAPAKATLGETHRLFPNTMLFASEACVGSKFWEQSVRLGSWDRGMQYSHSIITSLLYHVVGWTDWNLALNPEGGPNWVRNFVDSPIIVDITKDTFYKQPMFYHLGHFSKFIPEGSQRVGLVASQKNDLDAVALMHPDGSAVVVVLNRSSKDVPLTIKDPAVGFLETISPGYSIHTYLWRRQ

Row | Structure (SMILES) | outcome
1 | C#Cc1ccc(NC(=O)c2cnn3c(C)cc(C)nc23)cc1 | active; increased
